One may read the inhibition as the relative decrease from the control value, in per cent.

The target in assay [1] is Glycogen synthase kinase-3 beta (Homo sapiens) (UniProt P49841). The conditions noted are these: at 1 µM.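 Further: reported values are mean percent inhibition of GSK3B.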
For assay [2], the target named is Homeodomain-interacting protein kinase 1 (Homo sapiens) (UniProt Q86Z02). The conditions noted are these: at 0.1 µM.
For assay [3] the target is unchanged. Conditions: at 1 µM.
The target of assay [4] is T1, Homeodomain-interacting protein kinase 4 (Homo sapiens) (UniProt Q8NE63).
T1 sequence (whole entry): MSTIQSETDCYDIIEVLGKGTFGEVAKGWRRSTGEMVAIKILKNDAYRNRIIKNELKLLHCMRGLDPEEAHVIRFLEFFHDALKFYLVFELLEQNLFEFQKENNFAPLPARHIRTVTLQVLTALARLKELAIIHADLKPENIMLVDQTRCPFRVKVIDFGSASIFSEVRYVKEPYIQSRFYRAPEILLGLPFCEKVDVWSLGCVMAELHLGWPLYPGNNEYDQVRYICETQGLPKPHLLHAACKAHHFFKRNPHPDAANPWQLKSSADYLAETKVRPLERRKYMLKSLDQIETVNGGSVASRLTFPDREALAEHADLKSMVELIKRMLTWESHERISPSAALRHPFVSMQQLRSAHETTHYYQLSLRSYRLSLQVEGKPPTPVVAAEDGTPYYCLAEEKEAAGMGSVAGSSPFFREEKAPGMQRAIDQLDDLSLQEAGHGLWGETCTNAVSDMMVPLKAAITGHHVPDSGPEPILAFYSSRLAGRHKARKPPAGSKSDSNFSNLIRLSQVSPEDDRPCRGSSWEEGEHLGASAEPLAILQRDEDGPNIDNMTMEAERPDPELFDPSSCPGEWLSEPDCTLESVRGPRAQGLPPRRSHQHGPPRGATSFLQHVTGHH
Conditions: at 0.1 µM.

Assay [5] deals with T1, Homeodomain-interacting protein kinase 4 (Homo sapiens). Conditions: at 1 µM.
For assay [6], the target named is Mitogen-activated protein kinase 9 (Homo sapiens) (UniProt P45984). Conditions: at 0.1 µM.
Chain of Mitogen-activated protein kinase 9 (Homo sapiens) (P45984 whole entry, looked up): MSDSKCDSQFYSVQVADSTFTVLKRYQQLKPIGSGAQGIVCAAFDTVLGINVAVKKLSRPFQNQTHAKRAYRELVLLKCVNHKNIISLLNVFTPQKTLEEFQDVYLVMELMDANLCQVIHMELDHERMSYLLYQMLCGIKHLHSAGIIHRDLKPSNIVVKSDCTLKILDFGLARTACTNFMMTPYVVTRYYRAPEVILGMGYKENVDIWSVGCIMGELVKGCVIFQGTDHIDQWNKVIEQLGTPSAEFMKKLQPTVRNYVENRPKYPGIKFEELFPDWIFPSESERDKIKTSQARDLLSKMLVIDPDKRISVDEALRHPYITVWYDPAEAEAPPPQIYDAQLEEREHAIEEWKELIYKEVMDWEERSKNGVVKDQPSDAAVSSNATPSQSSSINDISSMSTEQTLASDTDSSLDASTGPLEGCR
Assay [7] shares this target. Conditions: at 1 µM.
Assay [8] deals with Mitogen-activated protein kinase 1 (Homo sapiens) (UniProt P28482). The conditions noted are these: at 1 µM.
Chain of Mitogen-activated protein kinase 1 (Homo sapiens) (P28482 whole entry): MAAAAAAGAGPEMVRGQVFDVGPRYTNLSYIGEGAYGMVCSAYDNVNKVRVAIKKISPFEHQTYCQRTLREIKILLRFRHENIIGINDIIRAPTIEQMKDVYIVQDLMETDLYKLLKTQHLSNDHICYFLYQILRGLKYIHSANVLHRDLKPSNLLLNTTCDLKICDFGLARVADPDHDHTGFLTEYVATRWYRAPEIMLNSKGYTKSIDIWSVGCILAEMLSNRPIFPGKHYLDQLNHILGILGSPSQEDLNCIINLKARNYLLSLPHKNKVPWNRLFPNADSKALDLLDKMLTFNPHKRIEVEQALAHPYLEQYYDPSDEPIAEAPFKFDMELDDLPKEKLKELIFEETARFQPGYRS
Assay [9] has as its target Mitogen-activated protein kinase 3 (Homo sapiens) (UniProt P27361). Conditions: at 0.1 µM.
The target is the same in assay [10]. Conditions: at 1 µM.
Assay [11] deals with SRSF protein kinase 3 (Homo sapiens) (UniProt Q9UPE1). The conditions noted are these: at 0.1 µM.
Chain of SRSF protein kinase 3 (Homo sapiens) (Q9UPE1 whole entry): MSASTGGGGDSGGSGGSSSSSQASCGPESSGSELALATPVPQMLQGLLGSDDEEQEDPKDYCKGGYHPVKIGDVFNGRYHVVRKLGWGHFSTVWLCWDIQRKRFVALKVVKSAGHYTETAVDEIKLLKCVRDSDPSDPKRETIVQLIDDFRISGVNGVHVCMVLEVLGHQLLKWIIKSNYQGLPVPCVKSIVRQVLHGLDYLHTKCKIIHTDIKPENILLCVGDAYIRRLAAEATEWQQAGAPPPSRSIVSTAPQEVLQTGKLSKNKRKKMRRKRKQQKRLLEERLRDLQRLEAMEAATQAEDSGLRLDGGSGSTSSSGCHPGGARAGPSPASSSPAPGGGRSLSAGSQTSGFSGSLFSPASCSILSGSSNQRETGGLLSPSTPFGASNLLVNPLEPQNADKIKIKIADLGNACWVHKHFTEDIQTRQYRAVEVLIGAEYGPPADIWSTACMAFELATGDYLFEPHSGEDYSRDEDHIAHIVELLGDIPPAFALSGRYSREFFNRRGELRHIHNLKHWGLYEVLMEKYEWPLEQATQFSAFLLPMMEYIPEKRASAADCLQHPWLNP
The target is the same in assay [12]. Conditions: at 1 µM.
The target of assay [13] is Mitogen-activated protein kinase 14 (Homo sapiens) (UniProt Q16539). Conditions: at 0.1 µM.
Chain of Mitogen-activated protein kinase 14 (Homo sapiens) (Q16539 whole entry): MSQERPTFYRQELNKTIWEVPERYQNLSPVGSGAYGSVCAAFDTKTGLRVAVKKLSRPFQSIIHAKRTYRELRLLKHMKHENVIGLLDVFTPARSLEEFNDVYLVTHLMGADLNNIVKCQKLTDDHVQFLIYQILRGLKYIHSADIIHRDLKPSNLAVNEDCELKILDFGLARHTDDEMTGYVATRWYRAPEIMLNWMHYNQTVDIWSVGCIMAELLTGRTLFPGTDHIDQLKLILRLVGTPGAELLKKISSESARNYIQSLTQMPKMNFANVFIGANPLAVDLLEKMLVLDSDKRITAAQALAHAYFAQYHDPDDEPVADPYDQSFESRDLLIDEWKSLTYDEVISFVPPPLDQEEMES
For assay [14] the target is unchanged. Conditions: at 1 µM.
Assay [15] deals with Mitogen-activated protein kinase 11 (Homo sapiens) (UniProt Q15759). The conditions noted are these: at 0.1 µM.
Chain of Mitogen-activated protein kinase 11 (Homo sapiens) (Q15759 whole entry): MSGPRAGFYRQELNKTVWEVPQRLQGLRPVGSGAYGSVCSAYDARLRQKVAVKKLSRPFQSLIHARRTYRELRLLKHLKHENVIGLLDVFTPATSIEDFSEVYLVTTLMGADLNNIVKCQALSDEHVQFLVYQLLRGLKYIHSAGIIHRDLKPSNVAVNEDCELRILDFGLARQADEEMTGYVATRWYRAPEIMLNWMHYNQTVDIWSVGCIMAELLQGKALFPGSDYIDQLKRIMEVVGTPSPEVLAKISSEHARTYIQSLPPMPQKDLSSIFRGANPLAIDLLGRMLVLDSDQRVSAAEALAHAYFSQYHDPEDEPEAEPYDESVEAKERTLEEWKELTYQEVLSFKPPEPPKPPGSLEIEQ
The target is the same in assay [16]. Conditions: at 1 µM.
In assay [17] the target is T2, Mitogen-activated protein kinase 13 (Homo sapiens) (UniProt O15264).
T2 sequence (whole entry): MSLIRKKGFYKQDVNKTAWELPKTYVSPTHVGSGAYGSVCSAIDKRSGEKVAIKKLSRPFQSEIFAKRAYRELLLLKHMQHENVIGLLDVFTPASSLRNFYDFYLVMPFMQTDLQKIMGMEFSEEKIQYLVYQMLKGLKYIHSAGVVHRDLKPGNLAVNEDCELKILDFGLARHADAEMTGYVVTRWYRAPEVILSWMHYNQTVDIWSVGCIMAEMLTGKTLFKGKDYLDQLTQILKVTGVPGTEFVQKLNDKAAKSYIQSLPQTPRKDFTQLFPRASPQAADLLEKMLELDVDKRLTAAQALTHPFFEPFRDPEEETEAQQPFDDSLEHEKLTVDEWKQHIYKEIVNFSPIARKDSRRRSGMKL
The conditions noted are these: at 0.1 µM.

Assay [18] concerns the target T2, Mitogen-activated protein kinase 13 (Homo sapiens). Conditions: at 1 µM.
The target in assay [19] is T3, Mitogen-activated protein kinase 12 (Homo sapiens) (UniProt P53778).
T3 sequence (whole entry): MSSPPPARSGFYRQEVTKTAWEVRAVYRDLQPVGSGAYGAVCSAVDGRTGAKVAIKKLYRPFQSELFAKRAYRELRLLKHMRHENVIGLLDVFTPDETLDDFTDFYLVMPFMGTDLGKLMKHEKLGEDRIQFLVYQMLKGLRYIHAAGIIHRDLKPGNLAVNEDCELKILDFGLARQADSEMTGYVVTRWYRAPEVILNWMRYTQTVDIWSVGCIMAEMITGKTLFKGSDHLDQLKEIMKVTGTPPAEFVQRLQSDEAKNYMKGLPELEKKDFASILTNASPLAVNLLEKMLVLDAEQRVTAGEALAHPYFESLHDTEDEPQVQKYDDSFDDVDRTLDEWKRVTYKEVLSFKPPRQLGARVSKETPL
The conditions noted are these: at 0.1 µM.

For assay [20], the target named is Mitogen-activated protein kinase 1 (Homo sapiens) (UniProt P28482). Conditions: at 0.1 µM.

Chain of Glycogen synthase kinase-3 beta (Homo sapiens) (P49841 whole entry, looked up): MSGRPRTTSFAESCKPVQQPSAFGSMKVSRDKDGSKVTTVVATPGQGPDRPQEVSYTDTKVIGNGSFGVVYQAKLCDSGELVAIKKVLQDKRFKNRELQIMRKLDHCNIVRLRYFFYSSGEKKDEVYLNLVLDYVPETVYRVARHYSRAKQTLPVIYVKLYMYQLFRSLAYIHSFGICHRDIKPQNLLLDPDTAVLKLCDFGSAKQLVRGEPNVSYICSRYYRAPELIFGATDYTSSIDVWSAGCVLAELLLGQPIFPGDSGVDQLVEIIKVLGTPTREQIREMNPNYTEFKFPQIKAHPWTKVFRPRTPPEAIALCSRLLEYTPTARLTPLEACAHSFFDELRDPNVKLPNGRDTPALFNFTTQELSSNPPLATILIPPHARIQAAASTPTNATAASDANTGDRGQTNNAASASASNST
Chain of Homeodomain-interacting protein kinase 1 (Homo sapiens) (Q86Z02 whole entry, looked up): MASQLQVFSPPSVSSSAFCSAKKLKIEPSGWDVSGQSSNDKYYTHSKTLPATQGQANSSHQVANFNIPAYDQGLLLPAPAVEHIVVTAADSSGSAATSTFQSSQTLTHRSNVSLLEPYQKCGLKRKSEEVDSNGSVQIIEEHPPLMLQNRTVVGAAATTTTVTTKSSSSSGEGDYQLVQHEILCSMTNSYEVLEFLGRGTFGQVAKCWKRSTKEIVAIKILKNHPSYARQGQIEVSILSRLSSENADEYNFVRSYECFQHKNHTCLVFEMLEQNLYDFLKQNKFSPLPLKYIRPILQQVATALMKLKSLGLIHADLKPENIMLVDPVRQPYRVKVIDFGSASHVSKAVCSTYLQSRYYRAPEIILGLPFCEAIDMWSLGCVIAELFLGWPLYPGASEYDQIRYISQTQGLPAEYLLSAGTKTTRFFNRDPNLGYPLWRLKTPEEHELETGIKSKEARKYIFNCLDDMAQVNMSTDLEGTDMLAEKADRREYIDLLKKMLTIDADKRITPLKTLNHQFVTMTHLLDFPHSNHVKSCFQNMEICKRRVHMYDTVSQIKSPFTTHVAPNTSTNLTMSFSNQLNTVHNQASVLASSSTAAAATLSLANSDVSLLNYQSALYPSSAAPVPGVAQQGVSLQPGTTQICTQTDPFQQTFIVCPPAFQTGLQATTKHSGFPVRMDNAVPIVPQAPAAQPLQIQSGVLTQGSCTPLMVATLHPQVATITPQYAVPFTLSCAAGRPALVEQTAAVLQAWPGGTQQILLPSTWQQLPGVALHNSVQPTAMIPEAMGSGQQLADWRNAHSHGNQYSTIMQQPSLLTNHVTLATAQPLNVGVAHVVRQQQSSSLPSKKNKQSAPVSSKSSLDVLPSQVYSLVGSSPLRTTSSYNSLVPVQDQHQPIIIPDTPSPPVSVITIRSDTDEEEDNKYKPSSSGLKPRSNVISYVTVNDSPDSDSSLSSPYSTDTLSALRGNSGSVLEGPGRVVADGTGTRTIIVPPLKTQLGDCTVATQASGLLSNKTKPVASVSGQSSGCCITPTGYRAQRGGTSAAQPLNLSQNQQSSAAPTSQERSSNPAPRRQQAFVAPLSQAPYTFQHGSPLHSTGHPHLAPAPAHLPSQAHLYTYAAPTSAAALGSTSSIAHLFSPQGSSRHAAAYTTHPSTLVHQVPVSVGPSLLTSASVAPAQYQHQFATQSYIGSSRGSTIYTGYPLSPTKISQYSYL
Chain of Mitogen-activated protein kinase 3 (Homo sapiens) (P27361 whole entry): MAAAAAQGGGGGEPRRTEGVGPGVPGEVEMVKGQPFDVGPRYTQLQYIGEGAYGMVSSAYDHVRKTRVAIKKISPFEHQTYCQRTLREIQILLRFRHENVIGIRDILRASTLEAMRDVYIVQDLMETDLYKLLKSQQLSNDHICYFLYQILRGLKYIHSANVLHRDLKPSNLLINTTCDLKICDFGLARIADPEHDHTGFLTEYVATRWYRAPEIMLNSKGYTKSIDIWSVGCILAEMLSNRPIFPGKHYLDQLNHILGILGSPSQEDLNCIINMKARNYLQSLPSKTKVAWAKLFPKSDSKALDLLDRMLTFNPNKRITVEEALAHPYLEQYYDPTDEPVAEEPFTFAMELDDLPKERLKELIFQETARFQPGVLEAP

Consider `NS(=O)(=O)c1ccc(Nc2cc(-c3ccc(O)c(F)c3)n[nH]2)cc1`, for which the inhibition in [1] was 38%; in assay [2], 0.97%; in assay [3] it was 16.1%; in [4] it was 1.96%; in assay [5], 10.4%; in [6], -1.59%. Besides, the inhibition in assay [7] was 2.43%; in [8] it was -4.87%; in assay [9] it was -1.57%; in assay [10], -1.26%; in assay [11] it was -1.38%; in assay [12] it was 0.03%. For the same compound, the inhibition is -1.03% in [13]; -2.41% in [14]; -1.5% in assay [15]; 6.83% in assay [16]; -6.82% in assay [17]; -4.19% in assay [18]. For the same compound, in [19], the inhibition was -2.85%.
`COc1ccc2ncn(-c3cc(O[C@H](C)c4ccccc4Cl)c(C(N)=O)s3)c2c1`: the inhibition in assay [1] is -0.28%; in assay [2], -4.71%; in [3] it was -1.67%; in assay [4], 0.62%; in [5], 5.59%; in assay [6] it was 2.17%. The inhibition in assay [7] is -0.22%; in assay [20], 5.14%; in [8], 4.54%; in assay [9] it was 4.56%; in assay [10], 3.04%; in assay [11], -3.56%. The inhibition in assay [12] is -0.27%; in assay [13] it was 6.99%; in [14], 6.3%; in assay [15], 2.23%; in [16], 4.3%; in assay [17] it was 5.14%. The inhibition in assay [18] was found to be 4.31%; in [19], 3.31%.
As to `CCc1nccc2c1nc(-c1nonc1N)n2CC`, the inhibition in assay [1] is 8.38%; in [2] it was -0.74%; in assay [3], 6.91%; in assay [4], 0.62%; in assay [5], 9.48%; in [6], 3.7%. Also, the inhibition in assay [7] is 3.34%; in assay [20], -1.66%; in assay [8] it was 0.54%; in assay [9], 1.33%; in [10], 1.77%; in assay [11], -1.38%. The inhibition in assay [12] is -1.65%; in assay [13], 3.67%; in assay [15], 2.18%; in assay [16] it was 1.56%; in assay [17] it was -1.2%; in assay [18], 1.58%. Further, the inhibition in assay [19] was -1.3%.
`Fc1ccc(-c2ncn(C3CCNCC3)c2-c2ccnc(Oc3ccc(Oc4ccccc4)cc3)n2)cc1`: the inhibition is 3.65% in assay [1]; -1.61% in assay [2]; 2.08% in assay [3]; -0.8% in assay [4]; 0.79% in assay [5]; 5.58% in [20]. Moreover, the inhibition in assay [8] is 9.79%; in assay [9], 3.67%; in [10], 5.57%; in assay [11], 4.51%; in assay [12], -0.81%.
Regarding `COc1ccc(-c2ccc3c(NC(=O)C4CC4)n[nH]c3n2)cc1`, the inhibition worked out at 1.57% in assay [2]; 2.49% in assay [3]; 0.72% in assay [4]; 0.93% in [5]; 3.56% in [6]; 1.85% in assay [7]. For the same compound, the inhibition in assay [20] was 2.19%; in assay [8] it was 3.67%; in assay [9], 4.98%; in [10], 4.66%; in assay [11], -1.22%; in [12], 1.44%. The inhibition in [13] is 1.32%; in assay [14] it was 5.28%; in [15], 2.79%; in assay [16] it was 8.84%; in assay [17], -0.41%; in [18] it was 0.43%. Besides, in assay [19], the inhibition was determined as 1.27%.
As to `COc1cc(Nc2ncc(-c3ccccc3)o2)cc(OC)c1OC`, the inhibition was 35.8% in assay [1]; 11.2% in assay [3]; 0.61% in assay [4]; 3.87% in assay [5]; -3.91% in assay [6]; -3.35% in [7]. For the same compound, the inhibition in assay [20] was -2.3%; in assay [8], -1.83%; in assay [9], 0.83%; in [10], 1.29%; in [11] it was -0.22%; in assay [12], 0.18%. Further, the inhibition in assay [13] was -3.46%; in [14], -4.25%; in assay [15], 1.4%; in [16] it was 0.04%; in assay [17], -0.94%; in assay [18], -1.63%. Besides, in [19], the inhibition is -1.8%.

For the origin of these results see ChEMBL document CHEMBL1961873, “Compounds: GSK PKIS; Assays: Nanosyn kinase panel” (2012).
